A selection: hits, their analogues and other compounds. The true share with any hit is near 9.2%.
ELG1 genotoxic: genotoxicity induction in ELG1-luciferase HEK293T cells. AID 504466. HEK293T ELG1-luciferase reporter, luminescence, 16 h. Potency, µM (series often up to 46 µM), without a hit: at the highest dose activity change, positive = activation, most hits filed as activators. hit rate 1.3% among 330,000; note: % of control where 0% means no effect; nearly all actives have a fitted effect of over 60% in size
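Reporter readout depends on ELG1 protein level, which increases with genetic stress. After 16 hr compound exposure at 37 °C, luciferase activity was quantified using ONE-Glo.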
Rab9 promoter act: activates the Rab9 promoter; Potency, µM (titrated, usually from 9.22 µM), without a hit: top-dose activation, negative = inhibition, usual class: activators; hit rate 2.8% among 320,000; AID 485297; Huh7 Rab9 promoter-luciferase reporter, luminescence, 24 h; note: % of control where 0% means no effect; nearly all actives have a fitted effect of over 60% in size
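Using Huh7 cells stably transfected with Rab9 promoter–luciferase, compounds were incubated 24 h at 37 °C, 5% CO2; luciferase luminescence was read 10 min after reagent addition.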
ELG1 DNA repair: ELG1-dependent DNA repair inhibition | HEK293T ELG1-luciferase reporter, luminescence, 16 h; DNA damage induced by 5-fluorouridine | Potency, µM (doses to about 46.1 µM), for the others: top-dose activity change, negative = inhibition, hits mostly inhibitors | hit rate 2.3% among 330,000 | AID 504467; note: % is set by controls: 0 for no effect and ±100 for the full control effect; nearly all actives have a fitted effect of over 55% in size
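Quantitative HTS, concentration-response format. 2,000 cells/well co-treated with 5-fluorouridine and compound, 16 hr in 5% CO2 at 37 °C; ONE-Glo luminescence read after 30 min.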
SMN2 splice enh: increases expression of the SMN2 splice variant; hit rate 2.8% among 210,000; HEK293 SMN2-luciferase splicing reporter, luminescence, 30-36 h; Potency, µM (titrated, usually from 46.1 µM), for the others: at the highest dose activity change, positive = activation, actives largely listed as activators; note: % of control where 0% means no effect; nearly all actives have a fitted effect of over 55% in size
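HEK293 cells carry an SMN2 minigene-luciferase reporter in which exon 7 inclusion puts luciferase in frame. Cells were seeded at 2000 cells/well, attached for 10-12 hours, then exposed to compounds for 30-36 hours at 37C before ONE-Glo luminescence.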
NPC1 prom act: activators of NPC1 promoter; AID 485313; hit rate 2.4% among 320,000; Potency, µM (highest dose often 9.22 µM), inactives show at the highest dose activation, actives largely listed as activators; Huh7 NPC1 promoter luciferase reporter, 24 h; note: % of control where 0% means no effect; nearly all actives have a fitted effect of over 60% in size
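In 1536-well qHTS, Huh7 cells harboring an NPC1 promoter–luciferase construct received compound for 24 h; activation was quantified by luminescence following luciferase reagent addition.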
FLuc counter: inhibits or activates purified firefly luciferase, miR-21 counter-screen. P08659. purified FLuc, Km substrates, luminescence inhibition. Potency, µM (series often up to 57.5 µM), without a hit: at the top dose activity change, negative = inhibition, actives largely listed as inhibitors. hit rate 6.9% among 360,000. AID 588342;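 note: plate controls were vehicle for no effect and reference inhibitor for full effect; nearly all actives have a fitted effect of over 55% in size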
Target sequence (P08659 whole entry, looked up): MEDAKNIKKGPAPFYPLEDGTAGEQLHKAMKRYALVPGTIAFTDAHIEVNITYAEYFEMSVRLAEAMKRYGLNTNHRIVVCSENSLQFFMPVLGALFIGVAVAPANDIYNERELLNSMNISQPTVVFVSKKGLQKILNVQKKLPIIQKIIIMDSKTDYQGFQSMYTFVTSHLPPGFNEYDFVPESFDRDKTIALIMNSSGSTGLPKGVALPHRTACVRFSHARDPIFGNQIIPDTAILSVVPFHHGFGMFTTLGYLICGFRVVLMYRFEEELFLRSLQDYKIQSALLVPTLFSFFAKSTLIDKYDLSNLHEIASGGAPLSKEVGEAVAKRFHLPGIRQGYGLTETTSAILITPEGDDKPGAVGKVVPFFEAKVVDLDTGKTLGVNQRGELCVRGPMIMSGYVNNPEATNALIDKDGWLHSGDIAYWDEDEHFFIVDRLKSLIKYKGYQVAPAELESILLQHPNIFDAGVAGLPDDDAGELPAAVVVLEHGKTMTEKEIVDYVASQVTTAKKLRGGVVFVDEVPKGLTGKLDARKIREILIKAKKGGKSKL
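Purified P. pyralis luciferase (10nM final) with 10uM D-luciferin and 10uM ATP (Km levels) in 50mM Tris acetate pH 7.5, 10mM Mg acetate, 0.01% Tween-20, 0.05% BSA; qHTS 6-point titration, ~60 µM downward; luminescence read.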
The depositor's hits bear a star; ? = inconclusive; . = no result shown; ! = not active in a repeat; [ ] = another dose, or the depositor's remark. Calls come from the whole dose curve; as a rule, active = well fitted curve in the direction sought with a large enough effect; inconclusive = small, poorly fitted or top-dose-only effect, or another doubt; inactive = no such curve, though single readings can be large; an effect the other way counts as inactive or inconclusive. Potency is the fitted concentration of half-maximal effect.

SMILES	ELG1 genotoxic	Rab9 promoter act	ELG1 DNA repair	SMN2 splice enh	NPC1 prom act	FLuc counter
N#C/C(=C/c1cn(Cc2ccc(F)cc2)c2ccccc12)C(=O)Nc1cccc(Cl)c1	.	.	.	9.5%	.	-0.4%
CN(Cc1ccccc1)C(=O)COC(=O)c1ccccc1SCC(=O)N1CCCC1	-5.9%	-2.4%	-21.9%	.	-2.4%	2.2%
Cc1ccc(-c2noc(CNc3ccccc3)n2)cc1	?	22.9%	?	?	19.3%	19µM*
COC(=O)/N=C(/Cc1ccc(OC)cc1)c1ccc(OC)cc1	8.4%	17.4%	?	.	18.5%	0.757µM*
CCCn1ncc2c(Nc3ccc(C)c(C)c3)ncnc21	?	?	?	.	3.55µM*	23.9µM*
CCOC(=O)C1CCN(c2cc3c(cc2NC(=O)c2ccc(Cl)cc2)n(C)c(=O)n3C)CC1	.	.	.	-2.6%	.	1.9%
COc1cc2c(cc1OC)CN(c1ccc(F)cc1[N+](=O)[O-])CC2	13.0%	?	?	.	22.9%	12µM*
Cc1ccc(N2C(=O)CC3(CCCC3)CC2=O)cc1	10.4%	12.1%	?	.	1.7%	10.7µM*
COC(=O)c1ccc(COc2ccc3ccc(=O)oc3c2)o1	11.0%	18.6%	?	.	13.7%	-19.1%
COc1ccc(C2C(C(N)=O)=C(C)Nc3nc(-c4ccccc4)nn32)cc1OC (configuration not stated)	?	8.0%	?	9.8%	0.9%	0.2%
Cc1ccc(-n2ncc3c(N4CCC(Cc5ccccc5)CC4)ncnc32)cc1	.	.	.	.	.	-13.3%
CCC1CN(C(=O)Nc2ccccc2C(F)(F)F)c2ccccc2S1 (configuration not stated)	.	.	.	.	.	-2.7%
CCC(C(=O)NCCC(C)C)n1ccc2cc(S(=O)(=O)N3CCCCC3)ccc21 (configuration not stated)	-6.6%[9.26 µM]	-12.2%	-19.5%	.	-24.2%	-0.5%
COc1ccc(S(=O)(=O)NCCC(=O)NC2CCCCC2C)cc1[N+](=O)[O-] (configuration not stated)	-3.5%	.	-3.6%	.	.	.
CCCCn1nc(C(=O)Nc2cc(C(F)(F)F)ccc2N2CCOCC2)ccc1=O	-9.1%	-8.7%	?	.	0.9%	7.1%
O=c1[nH]c2ccccc2nc1/C=C/c1ccc(F)cc1	21.2%	3.98µM*	?	.	3.16µM*	2.39µM*
COc1ccc(C2C(=O)c3ccccc3C2=O)cc1	?	?	?	3.98µM*!	?	5.36µM*
O=C1Nc2ccccc2/C1=C\C(=O)c1ccccc1	1.1%	-0.5%	?	.	-4.8%	?
CCC(=O)Nc1ccc2c(c1)ncn2-c1ccccc1OC	1.6%	-1.5%	1.8%	4.1%	1.8%	-13.1%
Cc1cccc(NC(=O)c2ccc(N(Cc3ccccc3)S(C)(=O)=O)cc2)c1	.	.	.	0.2%	.	-11.5%
CC(C)(C)C(=O)COC(=O)c1cc2ccccc2cc1O	?	0.6%	?	?	-1.3%	6.75µM*
Cc1cc(NC(=O)c2nn(C)c(C)c2Br)no1	?	2.82µM*	?	.	?	?
Cc1cc(NC(=O)c2ccccc2NS(=O)(=O)c2c(C)c(C)cc(C)c2C)no1	-8.4%	-8.8%	-29.5%	-3.4%	-3.3%	8.1%
O=C(NN=Cc1ccc(N2CCOCC2)s1)c1ccc([N+](=O)[O-])cc1	-8.5%	.	9.2µM*	.	.	.
Cc1ccnc(NC(=O)c2cccc(NC(=O)CC3SC(N4CCCCC4)=NC3=O)c2)c1 (configuration not stated)	3.4%	16.7%	?	.	3.5%	12µM*
Cn1c(SCC(=O)Nc2ccc(N3CCOCC3)cc2)nnc1-c1ccccc1F	7.9%	11.6%	22.3%	.	7.4%	16.9µM*
Cc1ccn2c(Nc3ccc4c(c3)OCO4)c(-c3ccco3)nc2c1	.	.	.	15.0%	.	6.01µM*
Cc1ccn2c(Nc3ccc4c(c3)OCO4)c(-c3ccc(N(C)C)cc3)nc2c1	.	.	.	15.8µM*	.	?
Cn1c(CNC(=O)c2ccc(F)cc2)nc2ccccc21	0.6%	-5.1%	-2.4%	-0.7%	1.7%	-0.6%
